Data from PubChem BioAssay (EPA / NIEHS).
Active and inactive are the calls of the source. How the source made its calls: active means hit-call score of the fitted dose curve at least 0.9, where 1 is the maximum; inactive means score below 0.9.

How the values were obtained:
Conditions in all cases: mRNA level, 48 h; actives raise or lower the signal
[1] = read-out: Apolipoprotein A-V (APOA5) gene, APOA5 (gene 116519); test: LTEA_HepaRG_APOA5: Life Technologies and Expression Analysis (LTEA) Assay for Apolipoprotein A-V (APOA5) gene using HepaRG (AID 2283474)
How it was run: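 Readout is APOA5 transcript level by qRT-PCR on Fluidigm dynamic arrays, normalized to three housekeeping genes. HepaRG cultures received chemicals for 48 h at up to 100 uM (half-log steps, 0.5% DMSO), with gain or loss scored relative to DMSO.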

[2] = read-out: Apoptosis regulator Bcl-2 (Homo sapiens) (UniProt P10415); test: LTEA_HepaRG_BCL2: Life Technologies and Expression Analysis (LTEA) Assay for Bcl-2 gene using HepaRG (AID 2283475)
How it was run: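 Differentiated HepaRG cells in serum-free induction medium were exposed for 48 h to eight half-log concentrations up to 100 uM in 0.5% DMSO, in duplicate. BCL2 mRNA was quantified by TaqMan qRT-PCR normalised to ACTB, GAPDH and POLR2A, with bidirectional fitting versus DMSO.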

[3] = read-out: Bcl-2 (BID) gene, BID (gene 637); test: LTEA_HepaRG_BID: Life Technologies and Expression Analysis (LTEA) Assay for Bcl-2 (BID) gene using HepaRG (AID 2283476)
How it was run: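 Differentiated HepaRG cells in serum-free induction medium were exposed in duplicate for 48 h to eight half-log concentrations up to 100 uM in 0.5% DMSO. BID mRNA was quantified by qRT-PCR, normalized to ACTB, GAPDH and POLR2A.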

Caspase-3 (Homo sapiens) = Caspase-3 (Homo sapiens) (UniProt P42574); test: LTEA_HepaRG_CASP3: Life Technologies and Expression Analysis (LTEA) Assay for cysteine-aspartic acid protease (CASP3) using HepaRG (AID 2283477)
How it was run: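 Read-out is CASP3 mRNA level by TaqMan qRT-PCR in human HepaRG cells after 48 h chemical exposure. Eight half-log concentrations topping at 100 uM were tested in 0.5% DMSO; gain or loss was fitted relative to DMSO.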

[4] = read-out: Cytochrome P450 (CYP24A1), CYP24A1 (gene 1591); test: LTEA_HepaRG_CYP24A1: Life Technologies and Expression Analysis (LTEA) Assay for Cytochrome P450 (CYP24A1) using HepaRG (AID 2283478)
How it was run: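 HepaRG, 48 h chemical exposure, 8-pt half-log CRC from 100 uM, 0.5% DMSO vehicle, duplicates. Endpoint: CYP24A1 mRNA by Fluidigm TaqMan qRT-PCR, normalized ACTB/GAPDH/POLR2A; gain/loss fit vs DMSO.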

[5] = read-out: Cytochrome P450 (CYP1A2), CYP1A2 (gene 1544); test: LTEA_HepaRG_CYP1A2: Life Technologies and Expression Analysis (LTEA) Assay for Cytochrome P450 (CYP1A2) using HepaRG (AID 2283479)
How it was run: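 CYP1A2 transcript induction or loss, quantified by Fluidigm qRT-PCR against three housekeeping genes, was fitted bidirectionally against 0.5% DMSO controls. Human HepaRG cells received eight half-log concentrations from 100 uM over 48 h.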

[6] = read-out: cysteine-aspartic acid protease (CASP8), CASP8 (gene 841); test: LTEA_HepaRG_CASP8: Life Technologies and Expression Analysis (LTEA) Assay for cysteine-aspartic acid protease (CASP8) using HepaRG (AID 2283480)
How it was run: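 Differentiated HepaRG cells in serum-free induction medium, 48 h exposure, eight-point half-log series from 100 uM in 0.5% DMSO, duplicates. CASP8 mRNA by qRT-PCR, normalized to ACTB, GAPDH, POLR2A; bidirectional fit versus DMSO.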

[7] = read-out: Cytochrome P450 (CYP2B6), CYP2B6 (gene 1555); test: LTEA_HepaRG_CYP2B6: Life Technologies and Expression Analysis (LTEA) Assay for Cytochrome P450 (CYP2B6) using HepaRG (AID 2283481)
How it was run: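 HepaRG cells plated 48 h, switched to serum-free induction medium, then dosed 48 h (8 points, half-log from 100 uM, 0.5% DMSO). RNA isolated; CYP2B6 expression measured by qRT-PCR; gain or loss fitted relative to DMSO.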

[8] = read-out: Cytochrome P450 2C19 (Homo sapiens) (UniProt P33261); test: LTEA_HepaRG_CYP2C19: Life Technologies and Expression Analysis (LTEA) Assay for CYP2C19 using HepaRG (AID 2283482)
How it was run: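 Transcript levels of CYP2C19 were quantified by qRT-PCR after HepaRG cells were treated for 48 hours with test chemicals up to 100 uM (eight half-log concentrations, 0.5% DMSO vehicle). Gain or loss of signal was fitted relative to DMSO.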

CYP2C8 (gene 1558) = test: LTEA_HepaRG_CYP2C8: Life Technologies and Expression Analysis (LTEA) Assay for CYP2C8 using HepaRG (AID 2283483)
How it was run: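 Differentiated HepaRG cells in serum-free induction medium exposed 48 h in duplicate to 8 half-log concentrations from 100 uM in 0.5% DMSO. CYP2C8 mRNA by qRT-PCR normalized to ACTB, GAPDH, POLR2A; bidirectional fit versus DMSO.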

Measured: AC50

Cytochrome P450 2C19 (Homo sapiens), sequence (P33261 whole entry, looked up): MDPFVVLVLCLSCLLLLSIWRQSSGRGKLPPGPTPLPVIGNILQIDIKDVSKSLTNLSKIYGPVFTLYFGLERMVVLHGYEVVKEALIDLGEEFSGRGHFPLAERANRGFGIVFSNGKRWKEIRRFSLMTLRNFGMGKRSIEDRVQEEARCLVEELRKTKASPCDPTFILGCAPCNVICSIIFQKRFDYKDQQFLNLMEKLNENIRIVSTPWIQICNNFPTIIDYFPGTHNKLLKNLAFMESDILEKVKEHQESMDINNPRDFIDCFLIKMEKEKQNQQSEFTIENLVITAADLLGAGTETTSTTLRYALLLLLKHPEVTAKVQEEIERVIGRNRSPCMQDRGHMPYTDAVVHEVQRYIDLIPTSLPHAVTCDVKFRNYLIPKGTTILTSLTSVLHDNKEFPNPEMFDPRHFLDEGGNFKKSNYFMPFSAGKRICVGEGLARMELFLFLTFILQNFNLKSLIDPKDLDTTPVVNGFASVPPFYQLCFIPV
Caspase-3 (Homo sapiens), sequence (P42574 whole entry, looked up): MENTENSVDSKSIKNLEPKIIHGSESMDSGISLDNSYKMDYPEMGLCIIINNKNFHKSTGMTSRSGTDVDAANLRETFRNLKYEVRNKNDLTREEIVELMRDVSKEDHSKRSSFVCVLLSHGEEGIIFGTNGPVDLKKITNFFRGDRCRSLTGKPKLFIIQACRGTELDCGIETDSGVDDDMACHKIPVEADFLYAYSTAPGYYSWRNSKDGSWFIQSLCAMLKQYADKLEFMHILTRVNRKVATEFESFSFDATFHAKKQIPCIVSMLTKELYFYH
Apoptosis regulator Bcl-2 (Homo sapiens), sequence (P10415 whole entry, looked up): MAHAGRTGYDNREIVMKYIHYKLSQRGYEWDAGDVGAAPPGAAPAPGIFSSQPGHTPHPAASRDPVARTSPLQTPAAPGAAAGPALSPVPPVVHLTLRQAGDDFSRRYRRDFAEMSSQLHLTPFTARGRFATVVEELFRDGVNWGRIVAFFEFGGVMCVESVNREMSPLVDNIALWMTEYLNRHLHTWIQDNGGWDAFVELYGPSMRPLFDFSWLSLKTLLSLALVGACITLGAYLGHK

CC1(C)C(C=C(Cl)Cl)C1C(=O)OCc1cccc(Oc2ccccc2)c1 (stereo not drawn)
active: [5] 11 µM | [7] 12 µM
inactive: all other assays above

CC(=O)S[C@@H]1CC2=CC(=O)CC[C@]2(C)[C@H]2CC[C@@]3(C)[C@@H](CC[C@@]34CCC(=O)O4)[C@H]12
active: [1] 61.8 µM | Caspase-3 (Homo sapiens) 50 µM | [7] 52.6 µM | [8] 78.3 µM | CYP2C8 (gene 1558) 82.1 µM
inactive: [2] | [3] | [4] | [6]

C=CCOC(Cn1ccnc1)c1ccc(Cl)cc1Cl (stereo not drawn)
active: [2] 13.7 µM | [6] 84 µM | [7] 31.6 µM | [8] 34.3 µM | CYP2C8 (gene 1558) 27.2 µM
inactive: [3] | Caspase-3 (Homo sapiens) | [4]

CCOC(=O)C(C)Oc1ccc(Oc2nc3ccc(Cl)cc3o2)cc1 (stereo not drawn)
active: [1] 11.5 µM | [7] 3.22 µM | [8] 14 µM
inactive: all other assays above

O=C(Nc1ccc([N+](=O)[O-])cc1Cl)c1cc(Cl)ccc1O
active: [1] 4.26 µM | [2] 3.54 µM | Caspase-3 (Homo sapiens) 1.89 µM | [5] 0.744 µM | [6] 12 µM | [7] 3.89 µM | [8] 2.22 µM | CYP2C8 (gene 1558) 3.94 µM
inactive: [3] | [4]

COC(=O)c1ccc(I)cc1S(=O)(=O)NC(=O)Nc1nc(C)nc(OC)n1
active: [5] 50 µM
inactive: all other assays above

CCCCC(CC)CN1C(=O)C2C3C=CC(C3)C2C1=O (stereo not drawn)
active: [1] 79.3 µM | [5] 82.3 µM | [7] 88.6 µM | [8] 92 µM | CYP2C8 (gene 1558) 88.3 µM
inactive: all other assays above

COc1c(Cl)ccc(Cl)c1C(=O)O
inactive: all assays above

CSC(=O)c1cccc2nnsc12
inactive: all assays above

CCCN(CCC)C(=O)SCC
active: [7] 11.4 µM
inactive: all other assays above

CCOC(=O)c1ccc(O)cc1
not listed: [8]
inactive: all other assays above

CCCCC(CC)COC(=O)c1ccccc1C(=O)O (stereo not drawn)
active: [7] 29.1 µM
inactive: all other assays above

CCCCOC(=O)[C@@H](C)Oc1ccc(Oc2ccc(C(F)(F)F)cn2)cc1
inactive: all assays above

CCCCCCC(C)OC(=O)COc1nc(F)c(Cl)c(N)c1Cl (stereo not drawn)
active: [7] 50 µM
inactive: all other assays above

CN(C)C(=O)Nc1ccc(Cl)c(Cl)c1
active: [5] 30 µM | [7] 10.9 µM | [8] 28.7 µM
inactive: all other assays above

CCOC(=O)C(C)Oc1ccc(Oc2cnc3cc(Cl)ccc3n2)cc1 (stereo not drawn)
active: [5] 19.2 µM | [8] 1.24 µM
inactive: all other assays above

C#C[C@]1(O)CC[C@H]2[C@@H]3CCC4=CC(=O)CC[C@@H]4[C@H]3CC[C@@]21CC
active: [8] 5.47 µM
inactive: all other assays above

C[C@]12C[C@H](O)[C@H]3[C@@H](CCC4=CC(=O)CC[C@@]43C)[C@@H]1CC[C@@H]2C(=O)CO
active: [7] 50 µM | CYP2C8 (gene 1558) 50 µM
not listed: [5] | [8]
inactive: all other assays above

S=C([S-])NCCNC(=S)[S-].[Mn+2]
inactive: [2] | [3] | [4]
active: [1] 3.64 µM | Caspase-3 (Homo sapiens) 0.594 µM | [5] 0.654 µM | [6] 3.99 µM | [7] 2.35 µM | [8] 4.61 µM | CYP2C8 (gene 1558) 2.31 µM

CC(C)(C)[C@@H](O)[C@@H](Cc1ccc(Cl)cc1)n1cncn1
active: [5] 50 µM | [7] 3.37 µM | [8] 7.33 µM
inactive: all other assays above

CCSC(=O)N(CC(C)C)CC(C)C
inactive: all assays above

CCCOC(=O)NCCCN(C)C
inactive: all assays above

COC(=O)CSc1cc(N=c2sc(=O)n3n2CCCC3)c(F)cc1Cl
active: [7] 38.8 µM | [8] 24 µM
inactive: all other assays above

OB(O)O
inactive: all assays above

O=C(O)c1ccccc1
inactive: all assays above

N[C@@H](Cc1cc(I)c(Oc2ccc(O)c(I)c2)c(I)c1)C(=O)O
active: [1] 69.9 µM | [7] 40 µM | [8] 61.6 µM | CYP2C8 (gene 1558) 46.8 µM
not listed: [5]
inactive: all other assays above

O=C(c1ccccc1)C1CCCCC1
active: [7] 25 µM
inactive: all other assays above
